FMDV inh: foot and mouth disease virus antiviral activity | actives 1.2% (n = 410,000) | Potency, µM (top dose mostly 57.9 µM), inactives show at the highest dose activity change, negative = inhibition, hits mostly inhibitors | FMDV antiviral cell-based qHTS | AID 1159524; calls by dose curve; tested in HEK293T cells; note: read-out not given here; potency is the fitted concentration of half-maximal effect; % is set by controls: 0 for no effect and ±100 for the full control effect; nearly all actives have a fitted effect of over 45% in size
Sm TGR inh: blocks Schistosoma mansoni thioredoxin glutathione reductase. Q962Y6. purified TGR, DTNB reduction, TNB absorbance 405 nm. Potency, µM (titrated, usually from 114 µM), without a hit: top-dose activity change, negative = inhibition, actives largely listed as inhibitors. actives 3% (n = 360,000); active = well fitted inhibition curve with a large enough effect; inconclusive = small, poorly fitted or top-dose-only effect; inactive = no such curve, though single readings can be large or run the other way; note: potency is the fitted concentration of half-maximal effect; % is set by controls: 0 for no effect and ±100 for the full control effect; nearly all actives have a fitted effect of over 60% in size
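Kinetic colorimetric format: TGR-catalysed, NADPH-driven DTNB reduction monitored via TNB absorbance. Enzyme dispensed at 20 nM; compound exposure 15 min at room temperature before reaction start.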
CHX counter: counter-screen hit for Shiga toxin inhibitors, cycloheximide. actives 12% (n = 300,000). cell reporter, cycloheximide protein synthesis inhibition counterscreen. AID 2314. max response, %; in the data active = max response mostly above about 13%, no sharp cut-off; inactive = mostly below about 14%; note: read at 38.3 µM for the half of the compounds with a filed dose; 0% is about no effect
Shiga toxin inh: blocks Shiga toxin action in Vero cells; Vero cells, Shiga toxin protein synthesis inhibition reporter; inhibition, % at 38.7 µM; actives 9.2% (n = 290,000); AID 2315; in the data active = inhibition mostly above about 28%, no sharp cut-off; inactive = mostly below about 43%; note: 0% is about no effect
* hit, by the source's call; i = inactive; ? = inconclusive; . = no result given; + = active, no number; ! = a repeat was not active; [ ] = another dose, or the depositor's remark. Most compounds without a hit are left out; they make up all but 12% or so of the library.

SMILES	FMDV inh	Sm TGR inh	CHX counter	Shiga toxin inh
COc1ccc(-n2c(CN3CCC(C(N)=O)CC3)nc3ccc([N+](=O)[O-])cc3c2=O)c(OC)c1	3%	45µM*	1	36
COc1cc(/C=C/c2cc(C(=O)O)c3ccccc3n2)cc(OC)c1O	-3%	-22%	2	3
COc1cc(OC)c2c(-c3cccc(/C=C/c4ccc(F)cc4)c3)cc(=O)oc2c1	63%	.	50*	+
C/C(=N/Oc1nc(C)cc(C)n1)c1ccc(F)cc1	56%	21%	21*	41
Cc1cc(Br)ccc1SCC(=O)OCC(=O)NC1CCCC1	-12%	-10%	5	-8
O=C(c1cccc([N+](=O)[O-])c1)c1ccccn1	-16%	0%	1	5
Cc1cccc(NC(=O)CSc2nnc(-c3ccccc3)n2N)c1	-7%	5%	12	12
Cc1cccc(C(=O)OCC(=O)N(C)c2ccccc2)c1C	5%	10%	14*	35*
Cn1c2ccccc2c2cc(/C=N/NC(=O)c3ccc(N)cc3)ccc21	-20%	0%	13	24
NC(=O)c1ccccc1NC(=O)Nc1cccc(Cl)c1	56%	-3%	21*	45*
COc1ccc(NC2=C(Cl)C(=O)N(CCc3ccccc3)C2=O)c(OC)c1	-11%	6%	73*	59*
COc1cc(OC)cc(-c2nc(-c3cccc(C)c3)no2)c1	40%	0%	.	.
CCC1CCCCN1S(=O)(=O)c1ccc(C(=O)Nc2sc3c(c2C(N)=O)CCC3)cc1 (stereo not given)	0%	35µM*	.	.
Cc1ccc(C)c(NC(=O)Cn2c(SCC(=O)NCc3ccccc3)nc3ccccc32)c1	-8%	-16%	.	.
CCCCCCCCc1nnc(N)s1	-16%	-1%	12*	7
CC1c2cccn2CCN1S(=O)(=O)c1ccc(F)cc1 (stereo not given)	-17%	?	.	.
COc1ccc2oc(-c3ccc(C)c(NC(=O)c4cccnc4)c3)nc2c1	-12%	7%	.	.
O=C(NC(n1ccc(=O)[nH]c1=O)C(Cl)(Cl)Cl)C12CC3CC(CC(C3)C1)C2 (stereo not given)	-29%	40µM*	1	-8
COc1ccc(C=CC(=O)c2ccc(OC)c(OC)c2)cc1O	-13%	.	.	.
O=S(=O)(NCc1nc2cccnc2n1Cc1ccccc1Cl)c1ccc(F)c(Cl)c1	13%	-1%	.	.
S=C(NCCc1ccccn1)Nc1cc(Cl)cc(Cl)c1	24%	8%	-1	-5
COc1ccc(C2C=C(c3ccccc3)Nc3nc(NC(C)=O)nn32)cc1 (stereo not given)	10%	20µM*!	-3	-7
CNC(=O)c1c(NC(=O)c2ccc(N3C(=O)CCC3=O)cc2)sc2c1CCCC2	18%	-10%	-1	-2
Cc1nn(-c2ccccc2)c(C)c1NC(=O)COc1ccc(F)cc1Cl	20µM*	1%	6	9
CN(C)c1ccc(NC(=O)Nc2ccc3snnc3c2)cc1	27%	2%	27*	45*
SMILES	FMDV inh	Sm TGR inh	CHX counter	Shiga toxin inh
O=C(O)C1CC=CCC1C(=O)Nc1ccc2c(c1)OCCO2 (stereo not given)	-10%	8%	61*	36*
Cc1ccnc(Sc2ccc([N+](=O)[O-])cn2)n1	31%	-25%	10*	25
COc1ccccc1C1CN(CC(=O)N2CCC(N3CCOCC3)CC2)Cc2ccccc2O1 (stereo not given)	5%	.	.	.
CN(Cc1cn(C)nc1-c1ccc(Oc2ccccc2)cc1)Cc1cnc2ccccn12	11µM*	-23%	-2	-13
O=C1CSC(=S)N1N=Cc1cccc2ccccc12	-20%	.	.	.
CCc1ccc(NC(=O)N(Cc2cn(CC)c3ccccc23)C2CCCCC2)cc1	60%	2%	.	.
Cc1ccc(-c2noc(CNC(=O)c3ccccc3)n2)cc1	7%	0%	.	.
CCN(Cc1ccccc1)C(=O)c1cc(COc2c(F)cccc2F)on1	9%	14%	13*	18
CC(C)(C)NC(=O)COC(=O)c1snc(C(=O)NC2CCCCC2)c1N	?	8%	18*	37*
Cc1ccc(CSCC(=O)NCc2ccco2)cc1	4%	0%	11	25
CCc1ccccc1N(CC)C(=O)c1c(C)oc2ncnc(N3CCOCC3)c12	-8%	3%	.	.
Cc1cc(C(=O)NNC(=S)Nc2ccccc2)nn1C	43%	.	14	61*
CCN(C(=O)c1ccccc1F)c1nc(-c2ccc(OC)cc2)cs1	67%	-20%	44*	51*
CC(=O)N1CCN(S(=O)(=O)c2cccc(C(=O)OCC(=O)N3CC(=O)Nc4ccccc43)c2)CC1	-4%	-4%	16*	25
CC[C@H](C)[C@H](NC(=O)[C@H](C)NC(=O)[C@H](CC(N)=O)NC(=O)[C@H](CCCCN)NC(=O)[C@H](Cc1ccccc1)NC(=O)[C@H](CC(C)C)NC(=O)[C@@H](NC(=O)[C@@H](NC(=O)[C@H](CC(C)C)NC(=O)[C@@H]1CCCN1C(=O)[C@@H](NC(=O)[C@H](CCC(N)=O)NC(=O)[C@H](CO)NC(=O)[C@H](CCCCN)NC(=O)[C@H](CCC(=O)O)NC(=O)[C@H](CO)NC(=O)[C@@H](NC(=O)[C@H](CCSC)NC(=O)[C@H](Cc1ccccc1)NC(=O)CNC(=O)CNC(=O)[C@@H](N)Cc1ccc(O)cc1)[C@@H](C)O)[C@@H](C)O)C(C)C)[C@@H](C)O)C(=O)N[C@H](C(=O)N[C@@H](CCCCN)C(=O)N[C@@H](CC(N)=O)C(=O)N[C@@H](C)C(=O)N[C@@H](Cc1ccc(O)cc1)C(=O)N[C@@H](CCCCN)C(=O)N[C@@H](CCCCN)C(=O)NCC(=O)N[C@@H](CCC(=O)O)C(=O)O)[C@@H](C)CC	0%[6.7 µM]	.	-1	-6
Cc1cc(NS(=O)(=O)c2cn(C)c(C)n2)ccc1Br	-3%	-1%	.	.
c1ccc(-n2nnc3cnccc32)cc1	19%	5%	24*	24
CC(=O)Nc1ccc(S(=O)(=O)Nc2nc3c(s2)CCCC3)cc1	116%	-6%	18*	58*
COc1ccc2oc(-c3ccc(C)c(NC(=O)CSc4ccc(Cl)cc4)c3)nc2c1	43%	5%	25*	65*
COc1ccc(C(=O)NC(=S)Nc2ccc(Cl)c(C(=O)O)c2)cc1	-3%	40µM*	6	12
Cc1ccc(-n2ncc(C(=O)N3CCN(C4CCCCC4)CC3)c2C2CCN(C(=O)OC(C)(C)C)CC2)cc1C	?	0%	.	.
COCCn1c(-c2ccc(Br)cc2)csc1=Nc1cccnc1	32µM*	-12%	-1	2
CCOC(=O)N1CCC(NC(=O)CS(=O)(=O)Cc2nc(-c3ccc(OC)cc3)oc2C)CC1	-17%	?	-2	15
c1ccc(-c2nc(C3CCCCC3)no2)cc1	62%	-2%	28*	45*
C/C(Cn1nc([N+](=O)[O-])cc1C)=N\NC(=O)COc1ccc(Cl)cc1Cl	-14%	-6%	-2	-3
SMILES	FMDV inh	Sm TGR inh	CHX counter	Shiga toxin inh
O=C(NC1CCC1)C1CCC(=O)N(Cc2cccc(F)c2)C1 (stereo not given)	-7%	-17%	18	-6
COc1cccc(Nc2ncc(C#N)c(N)n2)c1	27%	16%	39*	81*
O=c1ccc(/C=C/c2ccccc2)nn1Cc1ccccc1	-24%	-7%	-6	-8
CSc1nsc(SCC(=O)Nc2ccc(C(N)=O)cc2)n1	20%	1%	13	9
Cc1c(Cl)cccc1NC(=O)Cn1cnc2nc3c(cc2c1=O)CCCC3	-14%	-4%	.	.
O=C1NC(=Nc2ccccc2)S/C1=C\c1cccs1	62%	4%	45*	89*
O=C1C(=O)N(CCN2CCOCC2)C(c2ccncc2)/C1=C(/O)c1ccc2c(c1)OCO2 (stereo not given)	10%	?	-2	22
O=C(Nc1sc2c(c1C(=O)NCc1ccco1)CCCC2)c1cc(=O)c2cc(Cl)ccc2o1	-4%	0%	.	.
CC(=O)c1cccc(NC(=S)N2CCN(S(=O)(=O)c3ccc(F)cc3)CC2)c1	1%	6%	19*	0
O=C(COC(=O)CNC(=O)c1ccccc1)Nc1ccc2c(c1)OCO2	-6%	-12%	-4	-7
